Hits are enriched below; roughly 2% of the tested compounds scored in any of these assays.
LGR2 inh: inhibitors of bursicon-induced Drosophila LGR2 receptor cAMP signaling. 380,000 tested, 0.35% active. inhibition, % at 9.99 µM. HEK293 LGR2, CRE-luciferase, bursicon-stimulated, 4 h;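 active = drop in luminescence signal, shown as inhibition above about 50% in the replicate tests, limit read from the data, passing the limit was not always enough; inconclusive = probably only some replicates passing the limit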;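 note: agonist challenge used bursicon conditioned medium at about half maximal strength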
PAX8 reporter: PAX8 transcriptional activity inhibition | inhibition, % at 12.6 µM | 360,000 tested, 1.2% active | AID 652154 | RMG-I TPO-luciferase reporter, SteadyGlo, 24 h;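 active = mean replicate inhibition at least 60% with every replicate also reaching 60%; inconclusive = only one of the two criteria is met; inactive = mean below 60% and not all replicates reaching 60%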;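 note: luciferase light reporting Pax8 driven TPO promoter activity; plate controls were median of neutral control wells for no effect and mitoxantrone controls for full effect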
KKLEB tox: counter-screen for CF NF-kB inhibitors: cytotoxicity | activity change (cytotoxicity), % at 5 µM | AID 602141 | 360,000 tested, 0.36% active | KKLEB CF airway cells viability, ATPlite luminescence, overnight; active compounds read low; cells stimulated with P. aeruginosa culture filtrate;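 active = corrected activity change at or below -50% at 5 µM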
EWS-Fli block: EWS/Fli transcriptional activity inhibition. inhibition, % at 12.6 µM. A673 NR0B1-luciferase reporter, viability-normalised. 350,000 tested, 0.67% active;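 active = mean inhibition of at least 50% after viability correction, with every replicate also passing that limit; inconclusive = mean reaches 50% but only one of two replicates passes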;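 note: firefly luciferase signal divided by Alamar Blue viability fluorescence both relative to DMSO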
CF NFkB inh: blocks PAF-induced NF-kB reporter in cystic fibrosis cells; KKLEB NF-kB-GFP reporter, GFP fluorescence overnight; inhibition, % at 5 µM; 360,000 tested, 0.86% active; AID 588850;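 active = at least 50% inhibition at 5 µM, scaled per plate between neutral and stimulator controls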;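 note: PAF is a Pseudomonas aeruginosa culture filtrate used as stimulus; plate controls were PAF-stimulated DMSO wells for no effect and unstimulated DMSO wells for full effect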
Shn3 inh set2: Schnurri-3 reporter inhibition in Clone20 osteoblasts; inhibition, % at 12.5 µM; 360,000 tested, 0.52% active; AID 588674; Clone20 osteoblast Shn3 3'UTR firefly luciferase, 24 h;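 active = mean inhibition of at least 75% with every replicate also reaching 75%; inconclusive = mean inhibition at least 75% but some replicate below; inactive = mean inhibition below 75%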;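 note: 0% = median of neutral control wells and 100% = pilot-screen positive control compound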
The depositor's hits bear a star; ? = inconclusive; . = no result shown; ! = not confirmed by another sample.

SMILES | LGR2 inh | PAX8 reporter | KKLEB tox | EWS-Fli block | CF NFkB inh | Shn3 inh set2
COc1ccc(S(=O)(=O)Nc2ccc3c(c2)C(=O)N([C@@H](C)CO)C[C@@H](C)[C@@H](CN(C)S(=O)(=O)c2ccc(C)cc2)OCCCC[C@@H](C)O3)cc1 | 11.4 | 67.1* | . | -11.5 | . | .
Cc1cc(C(=O)Nc2nc(-c3ccccn3)cs2)ccc1[N+](=O)[O-] | 5.0 | 25.0 | 7.0 | 11.9 | 14.2 | 33.0
Cc1noc(C)c1NC(=O)N(C)C[C@@H]1Oc2ccc(NC(=O)Cc3ccccc3)cc2C(=O)N([C@@H](C)CO)C[C@@H]1C | 10.1 | -0.4 | . | . | . | .
O=C(NNC(=S)NC(=O)c1sc2ccccc2c1Cl)c1ccc(Cl)cc1 | 0.1 | . | -65.0* | . | 75.5* | -41.3
COc1cccc(-c2ccc3c(c2)[C@H]2[C@H](CCN2S(=O)(=O)c2ccccc2F)[C@@H](CO)N3)c1 | 9.6 | 101.0* | . | -5.8 | . | .
C/C=C/c1cnc2c(c1)C(=O)N([C@H](C)CO)C[C@H](C)[C@@H](CN(C)S(=O)(=O)c1cccs1)O2 | 17.6 | 3.0 | . | -3.0 | . | .
CN(C)CC(CCC(CN(C)C)C(O)(c1ccccc1)c1ccccc1)C(O)(c1ccccc1)c1ccccc1 (stereo unspecified) | 19.1 | 86.7* | . | 35.7 | . | .
COc1ccc(C(=O)CCN2CCN(c3ccccc3OC)CC2)cc1 | -0.1 | 83.2* | 5.5 | -4.2 | 6.8 | 26.8
C[C@H](CO)N1C[C@H](C)[C@H](CN(C)S(=O)(=O)c2ccc(F)cc2)Oc2c(NC(=O)Nc3ccc(F)cc3)cccc2C1=O | 8.1 | . | . | 1.1 | . | .
COCC(C)N=C1NN=C(c2cc(C)n(Cc3ccccc3Cl)c2C)CS1 (stereo unspecified) | 2.3 | -59.6 | -7.8 | -5.4 | 7.3 | 28.6
CC1CCN(Cc2c(C(=O)N/N=C/c3ccc(C(C)C)cc3)nnn2-c2nonc2N)CC1 | 14.1 | -8.0 | 0.0 | 17.2 | -8.3 | 14.5
C=C1C(=O)OC2C=C(CO)C3OC3C3OC3(C)CC(OC(=O)/C(=C/C)COC(C)=O)C12 (stereo unspecified) | 21.3 | 83.0* | -91.5* | 36.9 | 82.2* | 93.3*
CCOC(=O)c1c(Nc2ccc(Cl)cc2)sc(/C=C2\C=Nc3ccccc32)c1O | -9.0 | 4.9 | -51.1*! | -2.2 | 26.3 | 10.2
COc1cc2c(cc1O)C=[N+](Cc1cc3c(cc1Br)OCO3)CC2 | . | 12.0 | . | 23.4 | . | .
O=C(O)c1ccc(NC2=C/C(=N/S(=O)(=O)c3ccccc3)c3ccccc3C2=O)cc1 | 98.9* | 79.8* | -37.3 | 26.8 | 89.1* | ?
C=C1C(=O)C23C(O)C1CCC2C12CCCC(C)(COC(C)=O)C1C(O)C3(O)OC2 (stereo unspecified) | 97.9* | 123.2* | -91.3* | 57.4* | 90.7* | 94.5*
N#C/C(=C/c1ccc(-c2ccccc2)o1)c1nc(-c2cccs2)cs1 | -9.9 | 17.0 | -1.6 | 83.0* | -107.4 | -13.0
CC(C)(C)c1ccc(C(=O)Nc2nnc(SCC(=O)NCC3CCCO3)s2)cc1 (stereo unspecified) | -46.1 | -140.1 | -62.1* | . | -2.0 | -17.5
Cc1ccc(S(=O)(=O)Nc2ccc3c(c2)C(=O)N([C@H](C)CO)C[C@@H](C)[C@@H](CN(C)S(=O)(=O)c2ccc(Cl)cc2)OCCCC[C@H](C)O3)cc1 | 8.5 | 33.0 | . | 10.6 | . | .
COc1ccc(-n2c(-c3ccc(Cl)cc3)c[n+]3c2CCCCC3)cc1 | -1.3 | 51.9 | 4.9 | 13.7 | 6.7 | 71.2
O=C1CNC[C@H]2[C@H](c3ccc(C4=CCCCC4)cc3)[C@H](CO)N12 | 0.5 | 2.6 | . | 29.2 | . | .
COc1ccccc1N(C(C)=O)C1=C(Cl)C(=O)c2ccccc2C1=O | ? | 116.9* | -43.7 | 56.0* | 51.2* | 76.7
CCCOc1ccc2[nH]c(C(=O)N/N=C/c3cc(OC)c(OC)c(OC)c3)cc2c1 | -4.3 | 91.4* | -0.9 | -6.8 | -33.4 | -15.6
COc1cc(OC)c2cc(C(=O)N/N=C/c3ccccc3O)[nH]c2c1 | 12.1 | 17.5 | -3.4 | 4.6 | -2.3 | 88.9*
COc1ccc(-c2csc(N(CCCN(C)C)C(=O)c3ccccc3F)n2)cc1 | 24.3 | 62.8* | -10.0 | 17.8 | 14.3 | 14.4

Source: PubChem
